Six compounds from PubChem BioAssay AID504833 (Johns Hopkins Ion Channel Center, 2011) can be followed below.

About 2,200 (88%) of roughly 2,500 compounds were called active. The set was probably picked from earlier hits. A selection follows. Values without a mark were called inactive.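 How the source made its calls: active means primary screen active, with duplicate mean activation above negative control mean plus 3 SD (cut at about 11% in these data); inactive means the rest.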

Sequence of High affinity choline transporter 1 (Homo sapiens) (Q9GZV3 whole entry, looked up): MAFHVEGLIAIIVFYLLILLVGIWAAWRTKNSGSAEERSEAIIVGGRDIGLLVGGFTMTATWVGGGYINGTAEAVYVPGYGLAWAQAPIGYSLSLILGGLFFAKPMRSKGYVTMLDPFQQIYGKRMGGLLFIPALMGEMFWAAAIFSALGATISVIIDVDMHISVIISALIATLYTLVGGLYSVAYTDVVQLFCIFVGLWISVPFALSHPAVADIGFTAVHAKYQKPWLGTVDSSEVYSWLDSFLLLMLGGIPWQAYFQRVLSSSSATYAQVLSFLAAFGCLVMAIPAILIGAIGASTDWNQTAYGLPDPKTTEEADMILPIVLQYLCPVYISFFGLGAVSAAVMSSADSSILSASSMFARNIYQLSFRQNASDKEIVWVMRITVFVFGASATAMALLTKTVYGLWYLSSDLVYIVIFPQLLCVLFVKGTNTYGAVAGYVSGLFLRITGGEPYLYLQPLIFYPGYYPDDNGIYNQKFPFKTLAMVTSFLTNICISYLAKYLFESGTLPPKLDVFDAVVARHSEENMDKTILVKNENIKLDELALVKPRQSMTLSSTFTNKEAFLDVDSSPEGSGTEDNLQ

This test has as its target High affinity choline transporter 1 (Homo sapiens) (UniProt Q9GZV3). Put plainly: human choline transporter potentiators – cell-based, membrane potential dye, duplicate, confirmation (AID 504833). The following applies: CHT-expressing cells, membrane potential dye fluorescence (FDSS); at 10 µM; hits give high values; % of choline EC20–EC90 response window; HEK293 expressing CHT LV-AA mutant; choline added at its EC20.
Take `CN1CCN(c2cc(N3CCNCC3)ccc2[N+](=O)[O-])CC1`: the activation is 80.3% (active).

Regarding `CCCCCn1c(=O)c(C(=O)Nc2c(C)n(C)n(-c3ccccc3)c2=O)c(O)c2ccccc21`, the activation is 6.79%.

`CCOc1ccc(-c2cc(C)[n+](CCN(CC)CC)c(-c3ccc(OCC)cc3)c2)cc1`: the activation is 34.4% (active).

Take `CCN1CCN(c2ccc([N+](=O)[O-])cc2C#N)CC1`: the activation is 43.4% (active).

Consider `CC[N+](CC)(CC)CCCCCCCCCC[N+](CC)(CC)CC`, for which the activation is 41% (active).

As for `Cc1nc2ccc(N3CCN(C)CC3)cc2nc1C`, the activation was 20.3% (active).
